Source: PubChem (National Center for Advancing Translational Sciences (NCATS))
ALOX12 inh = inhibitors of human 12S-lipoxygenase ALOX12; purified 12hLO, xylenol orange hydroperoxide absorbance; Potency, µM (highest dose often 108 µM), without a hit: at the highest dose activity change, negative = inhibition, most hits filed as inhibitors; 580,000 tested, 1.1% active; AID 1671190; further: potency means the concentration at half of the fitted maximal effect
Target sequence (P18054 whole entry, looked up): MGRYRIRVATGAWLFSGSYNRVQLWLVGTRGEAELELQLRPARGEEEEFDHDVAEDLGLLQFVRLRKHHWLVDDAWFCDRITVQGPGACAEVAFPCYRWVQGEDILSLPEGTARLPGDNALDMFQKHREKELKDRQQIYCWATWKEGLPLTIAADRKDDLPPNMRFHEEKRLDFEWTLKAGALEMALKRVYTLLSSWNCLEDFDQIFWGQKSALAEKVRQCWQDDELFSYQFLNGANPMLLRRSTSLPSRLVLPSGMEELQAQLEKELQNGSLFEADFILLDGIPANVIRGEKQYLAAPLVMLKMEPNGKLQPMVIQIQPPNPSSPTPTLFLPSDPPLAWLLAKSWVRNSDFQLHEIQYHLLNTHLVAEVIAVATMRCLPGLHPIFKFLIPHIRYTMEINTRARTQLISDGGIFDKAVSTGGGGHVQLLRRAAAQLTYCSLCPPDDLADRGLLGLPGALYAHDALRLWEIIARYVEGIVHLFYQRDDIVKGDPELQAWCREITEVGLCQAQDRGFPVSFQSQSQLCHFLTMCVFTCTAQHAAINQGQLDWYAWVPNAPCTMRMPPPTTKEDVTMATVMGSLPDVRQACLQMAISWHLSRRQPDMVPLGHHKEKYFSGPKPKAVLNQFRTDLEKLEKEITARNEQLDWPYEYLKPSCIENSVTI
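Purified human 12hLO at 150 nM in 25 mM Hepes, 0.01% Triton X-100, pH 7.0, preincubated 15 min at room temperature with compound. Reaction started with 40 uM arachidonic acid, 30 min at room temperature. Hydroperoxide measured by Fe-xylenol orange, 573/405 nm absorbance ratio.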
HT1080 IDH1KD tx = kills HT-1080 cells with IDH1 knockdown; HT-1080 IDH1 knockdown viability, ATP luminescence, 48 h; Potency, µM (highest dose often 46.1 µM), inactives show top-dose activity, negative = toxicity, actives largely listed as cytotoxic; 360,000 tested, 2% active;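 further: potency means the concentration at half of the fitted maximal effect; 0% = DMSO wells and -100% = cell-free medium wells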
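Using the IDH1-knockdown HT-1080 line run in the same batch and compound series as the NT line, viability after 48 h at 37 °C was determined by CellTiter-Glo luminescence and expressed as % activity.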
HT1080NT lethal = kills 2HG-producing HT-1080-NT fibrosarcoma cells. HT-1080-NT fibrosarcoma viability, CellTiter-Glo ATP luminescence, 48 h. Potency, µM (series often up to 46.1 µM), for inactives: top-dose activity, negative = less viability, most hits filed as cytotoxic. 360,000 tested, 1.6% active. AID 686970;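 further: NT is the 2HG producing partner of a matched IDH1 knockdown line; potency means the concentration at half of the fitted maximal effect; 0% = DMSO-treated cells and -100% = media-only wells without cells; nearly all actives have a fitted effect of over 55% in size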
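Viability of the 2HG-overproducing fibrosarcoma line after 48 hours of compound exposure at 37 degrees C was determined by luminescence with CellTiter-Glo, and concentration-effect curves were then fitted and categorized.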
TDP1 cell noCPT = qHTS for Inhibitors of human tyrosyl-DNA phosphodiesterase 1 (TDP1): qHTS in cells in absence of CPT. DT40 Tdp1-/- hTDP1 cells, no CPT, ATP luminescence, 48 h. Potency, µM (series often up to 46.2 µM), for the others: top-dose activity change, negative = growth inhibition, hits mostly inhibitors. 420,000 tested, 15% active; further: potency means the concentration at half of the fitted maximal effect; nearly all actives have a fitted effect of over 55% in size
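Readout: luminescence from CellTiter-Glo after 30 min in the dark at RT. Cells: DT40 Tdp1-/- with stable hTDP1, 400/well. Exposure: compounds alone, ≥48 hr, 37 °C.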
DT40 TDP1 CPT = growth inhibition of DT40 Tdp1-/-;hTDP1 cells with camptothecin (screen for TDP1 inhibitors). Potency, µM (series often up to 46.2 µM), for inactives: at the top dose activity change, negative = growth inhibition, usual class: inhibitors. chicken DT40 Tdp1-/-;hTDP1 cells + 20 nM CPT, ATP luminescence, 48 h. 420,000 tested, 12% active; further: potency means the concentration at half of the fitted maximal effect; nearly all actives have a fitted effect of over 55% in size
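Chicken DT40 Tdp1-/- cells complemented with human TDP1, 400 cells/well, exposed to compounds plus 20 nM camptothecin for at least 48 h at 37 C; viability read as ATP content by CellTiter-Glo luminescence.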
IL1B secr inh = blocks inflammasome-driven IL-1 beta release | THP-1 LPS/ATP IL-1B secretion, AlphaLISA, 16 h; hits give low values | activity change, % at 57.5 µM | 360,000 tested, 4.7% active; in the data active means activity change below about -50%; inconclusive means mostly about -30% to -49%
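THP-1 cells pretreated 1 hr with compounds (up to 57.5 uM final), then stimulated with LPS (250 ng/mL final) plus ATP (1.25 mM final); secreted IL-1B measured by AlphaLISA after 16 hr, decreased signal indicating inhibition.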
An asterisk follows results filed as active; ? = inconclusive; nt = no result given; [ ] = remark or other dose. The full list was thinned out, with hits kept by preference. Unless noted, the call rests on the fitted dose curve; in most records, active means well fitted curve in the direction sought with a large enough effect; inconclusive means small, poorly fitted or top-dose-only effect, or another doubt; inactive means no such curve, though single readings can be large; an effect the other way counts as inactive or inconclusive. Unless noted, on the % scale 0 is the no-effect control and ±100 the full control effect.

SMILES	ALOX12 inh	HT1080 IDH1KD tx	HT1080NT lethal	TDP1 cell noCPT	DT40 TDP1 CPT	IL1B secr inh
CCN1CCN(c2cc(C(=O)O)c3cc(NC(=O)C(C)C)ccc3n2)CC1	16µM*	nt	nt	nt	nt	nt
O=C(CCC1CCCC1)N1CCCC(c2noc(COc3ccccc3F)n2)C1 (stereo not drawn)	-5%	nt	nt	nt	nt	nt
CN(C)c1ccc(/C=C/c2ccnc3ccccc23)cc1N	nt	nt	nt	2.5µM*	2.8µM*	nt
COc1ccc(OC)c(NC(=O)c2ccccc2SC)c1	11%	7%	24%	-27%	2%	-11
c1cn(CCCNCc2ccc(-n3ccnc3)cc2)cn1	38%	nt	nt	nt	nt	nt
Cc1cc(=O)c(C(=O)Nc2cccc(C(=O)NC3CC3)c2)nn1-c1ccccc1Cl	-9%	-1%	-5%	18%	-27%	-54*
N#Cc1nc(-c2ccco2)oc1N1CCN(CC(=O)N(Cc2ccccc2F)C2CC2)CC1	39%	nt	nt	nt	nt	nt
O=C(/C=C/c1ccc2c(c1)OCCCO2)c1ccc2ccccc2c1O	-8%	?	-29%	12µM*	?	12
CCCCn1nnnc1C(c1cc2ccccc2o1)N(C)Cc1ccc(Cl)cc1 (stereo not drawn)	0%	-20%	-10%	21µM*	?	-1
Cc1cccc(OCC(=O)N(Cc2ccc(N(C)C)cc2)C2CCS(=O)(=O)C2)c1 (stereo not drawn)	2%	2%	0%	-17%	-13%	-50*
NC(=S)n1[nH]c(-c2ccc([N+](=O)[O-])cc2)c(N=Nc2cccc([N+](=O)[O-])c2)c1=O	?	0.82µM*	1.5µM*	?	?	36
Cc1ccc(CC(=O)NCc2nnc3c(-c4nc(C5CC5)no4)cccn23)cc1	24%	nt	nt	nt	nt	nt
O=C(Nc1cc(N2CCCCC2)ncn1)c1ccccc1	?	-28%	-13%	?	-30%	17
Cc1cccc(OCc2nnc(SCC(=O)c3cc(C)n(-c4cc(C)on4)c3C)o2)c1	7%	nt	nt	nt	nt	nt
Cc1coc2cc3oc(=O)c(CCC(=O)NCCCn4ccnc4)c(C)c3cc12	0%	5%	5%	?	?	-18
Cc1ccc(NC(=O)CCc2c[nH]c3ccccc23)nc1	-2%	?	?	2.6µM*	2.6µM*	31
CCCNC(=O)C(C)NC(=O)c1nn(C)c(=O)c2ccccc12 (stereo not drawn)	32%	nt	nt	nt	nt	nt
Cn1ccc2c(N3c4ccccc4CCc4ccccc43)cc3c(c21)C1CCC3O1 (stereo not drawn)	?	18µM*	?	21µM*	23µM*	19
CCCNC(=O)C(Cc1ccccc1)NC(=O)c1ccccn1 (stereo not drawn)	8%	17%	3%	-20%	-20%	1
CC(C)c1cc(C(=O)NNC(=S)NCc2ccco2)c(O)c(C(C)C)c1	35µM*	16µM*	?	?	?	-54*
COc1ccc(CCNC(=O)c2ccc(N(C)S(=O)(=O)c3ccc(C)cc3)cc2)cc1	-11%	-4%	-9%	16µM*	?	-2
CSc1ccccc1OCc1cc(C(=O)N2CCCC(C)C2)no1 (stereo not drawn)	-2%	3%	8%	?	-7%	-12
CCOc1ccc(CN(C)C(=O)[C@H](Cc2ccccc2)NC(=O)OCc2ccccc2)cc1OC	2%	-21%	-1%	21µM*	?	-77*
O=[N+]([O-])c1ccccc1S(=O)(=O)Oc1ccccc1/C=N/n1cnnc1	-1%	-6%	-19%	16µM*	?	20
COCC1CN(C2CCC2)CC12CCN(C(=O)COc1cccc(C)c1)CC2 (stereo not drawn)	6%	nt	nt	nt	nt	nt
SMILES	ALOX12 inh	HT1080 IDH1KD tx	HT1080NT lethal	TDP1 cell noCPT	DT40 TDP1 CPT	IL1B secr inh
Cc1ccc2cc(C=O)c(N3CCOCC3)nc2c1C	7%	?	-30%	18µM*	?	?
NC(=O)c1ccc(CC2CCN(C(=O)C3CC=CC3)CC2)cc1	6%	nt	nt	nt	nt	nt
Cc1onc(-c2ccccc2)c1C(=O)N/N=C/c1ccc([N+](=O)[O-])s1	?	?	-8%	13µM*	16µM*	-13
Cc1cccc(OCC(=O)Nc2ccc(N3CCN(C(=O)c4ccccc4)CC3)cc2)c1	-18%	5%	2%	15µM*	?	-68*
COc1cccc(/C=C/c2nc(C#N)c(NCc3ccc4c(c3)OCO4)o2)c1	-3%	nt	nt	nt	nt	nt
Cc1ccc(Cl)cc1NC(=O)Nc1cccc(-c2ccc(N3CCOCC3)nn2)c1	3%	nt	nt	nt	nt	nt
COC(=O)C(c1cccc(OC)c1)(c1cn(C)c2ccccc12)C(Nc1ccccc1)c1ccccc1 (stereo not drawn)	-6%	nt	nt	nt	nt	nt
CCCn1c(SCC(=O)c2ccc3c(c2)NC(=O)CO3)nc2ccccc21	-23%	-18%	?	9.2µM*	10µM*	30
Cc1ccccc1Nc1c(-c2ccsc2)nc2c(C)cccn12	?	nt	nt	21µM*	16µM*	nt
CN(C[C@H](Cc1ccccc1)N(C[C@@H](CC1CCCCC1)N(CCc1ccccc1)N=O)N=O)N=O	-6%	8%	12%	?	?	28
CC(=O)NC(c1ccccc1)c1nc(-c2csc3ccccc23)cs1 (stereo not drawn)	-11%	-30%	-6%	?	?	5
N#Cc1c(-c2ccc(F)cc2)c(-c2ccc(F)cc2)nn(CCO)c1=O	12%	8.2µM*	6.5µM*	3.3µM*	4.6µM*	5
COc1ccc(N2CC(C(=O)N(C)Cc3cnn(C)c3)CC2=O)cc1 (stereo not drawn)	4%	nt	nt	nt	nt	nt
CCN(c1ccccc1)S(=O)(=O)c1ccc(Oc2ccccc2C(C)=O)nc1	-17%	5%	0%	?	-22%	28
CC1(C(=O)OCC(=O)Nc2ccc3ccccc3c2)CC1(Cl)Cl (stereo not drawn)	-14%	1%	-7%	?	?	-97*
COc1ccc(C(=O)C(C)OC(=O)C23CC4CC(CC(Cl)(C4)C2)C3)c(OC)c1 (stereo not drawn)	74%	nt	nt	nt	nt	nt
O=C(Cn1ccn2nc(-c3ccc(F)cc3)c(CO)c2c1=O)Nc1ccc2c(c1)OCO2	10%	nt	nt	nt	nt	nt
CCC(=O)Nc1ccc2nc(SCc3ccc(C)cc3)sc2c1	-24%	nt	nt	?	-26%	nt
CN(Cc1ccoc1)C1CCc2nn(C)c(=O)n2CC1 (stereo not drawn)	46%	nt	nt	nt	nt	nt
C=C(C)c1cccc(C(C)(C)NC(=O)N(C)CCC#N)c1	-19%	nt	nt	nt	nt	nt
